Screening data from PubChem BioAssay.
In the library only some 7.8% were active in any assay of this set; here they are far more common.
HCMV antiviral: human cytomegalovirus inhibition. actives 4.5% (n = 410,000). activity change, negative = inhibition, % at 57.5 µM. HFF cells, HCMV-luciferase reporter, 72 h; active compounds read low; in the data active means activity change below about -60%; inconclusive means no clear call, values can overlap the other calls; inactive means above about -39%
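Cell-based, HFFs, 1000 cells/well, 16 h 37C; cpds in DMSO + HCMV-luc, MOI 1 PFU/cell; 72 h 37C; OneGlo luminescence after 5 min RT; norm. to buffer vs Salinomycin 10uM.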
Vaccinia Venus: inhibitors of vaccinia virus (Venus reporter). AID 720580. actives 0.46% (n = 330,000). Vaccinia virus Venus reporter expression, fluorescence. Potency, µM (top dose mostly 36.5 µM), inactives show top-dose activity change, negative = inhibition, actives largely listed as inhibitors; calls by dose curve; tested in A549 cells; further: potency means the concentration at half of the fitted maximal effect; nearly all actives have a fitted effect of over 30% in size
VACV mCherry inh: vaccinia inhibition (mCherry reporter); AID 720579; Vaccinia virus mCherry reporter infection, fluorescence; actives 0.63% (n = 310,000); Potency, µM (series often up to 36.5 µM), for the others: at the top dose activity change, negative = inhibition, most hits filed as inhibitors; calls by dose curve; tested in A549 cells; further: potency means the concentration at half of the fitted maximal effect; nearly all actives have a fitted effect of over 35% in size
MARV entry inh: Marburg virus entry inhibition. Marburg virus pseudotyped entry inhibition, cell reporter. Potency, µM (top dose mostly 37.8 µM), inactives show top-dose activity change, negative = inhibition, hits mostly inhibitors. actives 1.8% (n = 300,000). AID 540276; calls by dose curve; tested in HEK293 cells; further: potency means the concentration at half of the fitted maximal effect
HCV inhibitor: inhibitors of hepatitis C virus infection | actives 3.4% (n = 340,000) | Potency, µM (titrated, usually from 41.8 µM), for inactives: at the highest dose activity change, negative = inhibition, most hits filed as inhibitors | AID 651820 | Huh7.5.1 HCVcc-Cre infection, luciferase reporter, 44 h; active means well fitted inhibition curve with a large enough effect; inconclusive means small, poorly fitted or top-dose-only effect, or another doubt; inactive means no such curve, though single readings can be large or run the other way; further: potency means the concentration at half of the fitted maximal effect
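Antiviral activity was scored by luciferase reporter output from cells infected with HCVcc-Cre (~0.5 moi) in presence of compound, 44 h infection period, cells seeded 1,000/well 4 h prior.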
LASV entry inh: Lassa virus entry inhibition; Lassa virus pseudotype entry inhibition, cell reporter; Potency, µM (highest dose often 37.9 µM), for inactives: top-dose activity change, negative = inhibition, usual class: inhibitors; actives 1.2% (n = 300,000); calls by dose curve; tested in HEK293 cells; further: potency means the concentration at half of the fitted maximal effect; nearly all actives have a fitted effect of over 50% in size
* = called active by the depositor; [ ] = another dose, or the depositor's remark. On the % scale 0 is the no-effect control and ±100 the full control effect.

`CCS(=O)(=O)c1nc(S(=O)(=O)c2ccc(Cl)cc2)c(NCc2ccccc2Cl)s1` gave HCMV antiviral -14, Vaccinia Venus -8%, VACV mCherry inh -11%, MARV entry inh inconclusive and LASV entry inh -14%[46.1 µM].
CC1COc2ccccc2N1C(=O)c1ccc(Cl)cc1 (stereo not given) was read as HCMV antiviral inconclusive, Vaccinia Venus -13%, VACV mCherry inh -12%, MARV entry inh 3%, HCV inhibitor 1% and LASV entry inh 0%.
`O=C(NCCc1ccc(Cl)cc1)C1CCN(S(=O)(=O)c2ccc(Br)s2)CC1` gave HCMV antiviral -38, Vaccinia Venus -22%, VACV mCherry inh -28%, MARV entry inh -21%[46.1 µM], HCV inhibitor 10µM* and LASV entry inh -16%.
CCOC(=O)CC1N=NN=N1 was read as MARV entry inh 19%[46.1 µM].
`O=C(Nc1cc(S(=O)(=O)N2CCCCC2)ccc1Cl)c1ccccc1NS(=O)(=O)c1ccc(F)cc1` gave Vaccinia Venus inconclusive, VACV mCherry inh inconclusive, MARV entry inh inconclusive, HCV inhibitor 10µM* and LASV entry inh 3.5µM*.
Screening CCOc1ccc(CC(=O)NC2CC(=O)N(c3cccc(F)c3)C2)cc1 (stereo not given) returned HCMV antiviral -9, Vaccinia Venus -8%, VACV mCherry inh -8% and LASV entry inh 18%[46.1 µM].
`Cc1cc(Nc2cccc(Cl)c2)nc2ccc(NC(=O)c3cccc(N(C)C)c3)cc12` gave HCMV antiviral -35, Vaccinia Venus -19%, VACV mCherry inh -25% and LASV entry inh -14%[46.1 µM].
Nc1nc(=S)[nH]c(N)c1N was read as Vaccinia Venus 9% and VACV mCherry inh 40%.
COc1ccc(CN2CCCC(n3cc(C(=O)NC4CCCC4)nn3)C2)c(O)c1 (stereo not given) was read as Vaccinia Venus -18% and VACV mCherry inh inactive.
Screening O=C1CC(c2ccco2)CC2=C1C1c3ccccc3C(=O)N1c1ccccc1N2 (stereo not given) returned HCMV antiviral -24, Vaccinia Venus inconclusive, MARV entry inh inconclusive, HCV inhibitor inconclusive and LASV entry inh -9%.
For NC(=S)NN=C1CCC2(CCCCC2)CC1 the results were HCMV antiviral -33, Vaccinia Venus inconclusive, VACV mCherry inh inconclusive, MARV entry inh inconclusive, HCV inhibitor -10% and LASV entry inh 7%.
For CN1CCN(C(=O)c2cc(Cl)cc(Cl)c2NC(=O)c2ccco2)CC1 the results were HCMV antiviral -33, MARV entry inh -1%, HCV inhibitor 5% and LASV entry inh -6%.
COc1cc2c(cc1NC(=O)c1ccc3c(c1)OCO3)oc1ccccc12 was read as HCMV antiviral 1, Vaccinia Venus 5%, VACV mCherry inh -9%, MARV entry inh inconclusive, HCV inhibitor 14µM* and LASV entry inh inconclusive.
O=C(Oc1ccc2ccccc2c1Br)N1CCCCCC1 was read as HCMV antiviral -82*, MARV entry inh 1.2µM*, HCV inhibitor -3% and LASV entry inh 3.3µM*.
`COCCn1c(C)cc(C(=O)COC(=O)c2ccc3c(c2)NC(=O)CS3)c1C` gave HCMV antiviral 6, Vaccinia Venus -9%, VACV mCherry inh -11%, MARV entry inh inconclusive, HCV inhibitor inconclusive and LASV entry inh 29%.
CCC(=O)N1CCc2cc(S(=O)(=O)NC(Cc3ccccc3)C(=O)NCc3ccc(F)cc3)ccc21 (stereo not given) was read as HCMV antiviral -3, Vaccinia Venus -3%, VACV mCherry inh -2%, MARV entry inh -12%[46.1 µM] and LASV entry inh -27%[46.1 µM].
Cc1cccc2cc(C#N)c(SCC(=O)N3CC(=O)Nc4ccccc43)nc12 was read as HCMV antiviral -96*, Vaccinia Venus inconclusive, MARV entry inh inconclusive, HCV inhibitor inconclusive and LASV entry inh inconclusive.
Screening CCC(=O)C[C@@H](NC(=O)OC)c1ccc(F)cc1 returned MARV entry inh 6%[14.2 µM].
Screening Fc1ccc(N/N=C(/c2ccccc2)c2ccccn2)cc1 returned HCMV antiviral -61*, Vaccinia Venus -7%, VACV mCherry inh -16%, MARV entry inh 5%, HCV inhibitor inconclusive and LASV entry inh 9%.
Cc1ccc(S(=O)(=O)c2nc(S(C)(=O)=O)sc2N2CCCC2)cc1 was read as HCMV antiviral -24 and HCV inhibitor 4%.
Screening CC1(C)Cc2c(c(N3CCOCC3)nc3sc(C(=O)Nc4ccc(Cl)cc4)c(N)c23)CO1 returned HCMV antiviral 94, Vaccinia Venus 9%, VACV mCherry inh -18%, MARV entry inh inconclusive, HCV inhibitor 4% and LASV entry inh 17%[46.1 µM].
Screening CC(C)(C)OC(=O)N[C@H](Cc1ccccc1)C(=O)N1CCC[C@@H]1C(=O)O returned HCMV antiviral -80* and HCV inhibitor 13%.
For CCCn1cc(SCC(=O)Nc2ccc3c(c2)OCO3)c2ccccc21 the results were HCMV antiviral -65*, Vaccinia Venus -13%, VACV mCherry inh inconclusive and HCV inhibitor 14µM*.
Screening O=c1c2ccccc2nc(/C=C/c2cccnc2)n1Cc1ccccc1 returned HCMV antiviral -98*, Vaccinia Venus -19%, VACV mCherry inh -23%, MARV entry inh inconclusive, HCV inhibitor 8% and LASV entry inh inconclusive.
Cc1cc(NC(=O)CCCn2c(C)c3cnn(-c4ccccc4)c(=O)c3c2C)ccc1Br was read as HCMV antiviral 10, Vaccinia Venus -9%, VACV mCherry inh -14%, MARV entry inh -14%[46.1 µM] and LASV entry inh 0%[46.1 µM].
Cc1nc2ccccc2n1/N=C/c1ccc([N+](=O)[O-])s1 was read as HCMV antiviral -82*, Vaccinia Venus -19%, VACV mCherry inh -30%, MARV entry inh inconclusive, HCV inhibitor 4.5µM* and LASV entry inh inconclusive.
`CCc1ccc2[nH]c(=O)c(C(c3nnnn3CC3CCCO3)N3CCCc4ccccc43)cc2c1` (stereo not given) gave HCMV antiviral -31, MARV entry inh 9.2µM*, HCV inhibitor -6% and LASV entry inh -25%.
`CCc1nc2c(OCc3ccc(S(C)(=O)=O)cc3)cccn2c1N(C)C(=O)c1ccccc1F` gave HCMV antiviral -19, Vaccinia Venus -18% and VACV mCherry inh 13%.
`COc1ccc(NC(=O)Nc2nc(C(N)Cc3ccc(C(F)(F)F)cc3)cs2)cc1` (stereo not given) gave HCMV antiviral -103*, Vaccinia Venus -26% and VACV mCherry inh -16%.
CC(C)Nc1nc(NCCOc2ccccc2Cl)c2sc(-c3ccccc3)cc2n1 was read as HCMV antiviral -101*, Vaccinia Venus -27% and VACV mCherry inh inconclusive.
For COc1cccc(N(C(=O)c2cccs2)c2nc3ccccc3s2)c1 the results were HCMV antiviral -101*, Vaccinia Venus -15%, MARV entry inh -11%, HCV inhibitor inconclusive and LASV entry inh inconclusive.
